Source: PubChem BioAssay (Broad Institute)
Only a sample is shown.
aSyn UTR act – Activators working through SNCA 5'UTR binding (MLPCN) | alpha-synuclein 5'UTR reporter, activators screen | activity score, % (tested at 7.5 µM), hits read low | 300,000 compounds, 7.1% hits | AID 1814; in the data active means activity score below about -60%
Numbers without * were called inactive.

SMILES | aSyn UTR act
CCOc1ccc2nc(SCC(=O)NC3CC3)sc2c1 | -68*
CS/C(N)=N/N=C/c1c(O)ccc2ccccc12 | -175*
CC1CCc2sc(C(=O)Nc3ccc(C(N)=O)cc3)cc2C1 (stereo unspecified) | -119*
Oc1ccccc1C1CC(c2cccs2)=NC(c2cccc(Br)c2)N1 (stereo unspecified) | -87*
CCOc1ccc(OCc2cccc(C(=O)N3CCOCC3)c2)cc1 | 102
O=C(/C=C/Nc1ccc([N+](=O)[O-])cc1)c1ccc(Br)cc1 | -74*
Cc1ccccc1NC(=O)c1csc2c1CCCC2 | -67*
CCn1cc(Cl)c(C(=O)Nc2ccccc2C(N)=O)n1 | -87*
Cc1cc(C)cc(NC(=O)CSc2nnc(-c3ccccc3Br)o2)c1 | -67*
COc1ccc(N2CCN(C(=O)c3ccc(NS(=O)(=O)c4cccs4)cc3)CC2)cc1 | -75*
O=C1N=C(N2CCOCC2)S/C1=C/c1cc2c(cc1[N+](=O)[O-])OCO2 | -67*
Cc1ccc(NC(=O)c2onc(C)c2Cl)cc1 | -151*
CCCn1c(C2CCCN2c2nc(-c3cccc(Br)c3)cs2)nc2ccccc21 (stereo unspecified) | -93*
O=C(C[n+]1cc(-c2ccc(F)cc2)n2c1CCC2)N1c2ccccc2Sc2ccccc21 | -181*
O=C(Cc1ccccc1F)Nc1ccc(SC(F)F)cc1 | -137*
